This passage reports Kd results from PMC5540273 (PLoS ONE, 2017).

SMILES strings stand for the structures. Where only a bound is given, the exact number is not on record here.
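Note: kd values determined as follow-up on hits from a single-replicate KINOMEscan panel screen.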

In one test the test system is DAPK1.
The term Kd denotes the equilibrium constant for the complex coming apart. The low end stands for tighter binding, the high end for weaker binding. Compound `Cl.Cl.c1ccc(-c2cc3ccncc3cc2OC2CCNCC2)cc1` [GSK1122999] yielded a Kd of 300 nM. With `COc1ccc(-c2nc3n(c2-c2ccncc2)CCC3)cc1` [SKF-104493], the Kd is greater than 10000 nM.

`CC(=O)Nc1n[nH]c2ncc(-c3ccccc3)cc12` [SB-548492]: the Kd is greater than 10000 nM.

In a further test the test system is DAPK3.
Take `Cn1cc(-c2ccc3c(c2)CCN3C(=O)Cc2cccc(C(F)(F)F)c2)c2c(N)ncnc21` [GSK2606414]: the Kd was greater than 10000 nM. Take `Cl.Cl.c1ccc(-c2cc3ccncc3cc2OC2CCNCC2)cc1` [GSK1122999]: the Kd stood at 170 nM. For the compound `FC(F)(F)c1ccc(-c2cc(-c3c[nH]nc3-c3ccccn3)ccn2)cc1` [GW599550], the Kd was greater than 10000 nM. On to `O=C(c1ccc(-c2cc(-c3c[nH]nc3-c3ccccn3)ccn2)cc1)N1CCCC1` [GW792479], for which the Kd was greater than 10000 nM.

Another test concerns DDR1.
The compound `O=C(Nc1ccccc1)Nc1ccc(Oc2ccc3nccn3n2)cc1` returned an equilibrium dissociation constant (Kd) of 9.3 nM.

For `Cn1ccc2ncnc(Oc3ccc(NC(=O)Nc4cccnc4)c(Cl)c3)c21`, the Kd came out at 57 nM. `Cn1cc(-c2ccc3c(c2)CCN3C(=O)Cc2cccc(C(F)(F)F)c2)c2c(N)ncnc21` [GSK2606414] registered a Kd of 280 nM. The compound `FC(F)(F)c1ccc(-c2nn3ncccc3c2-c2ccnc(Nc3cccc(C(F)(F)F)c3)n2)cc1` [GW828205] showed a Kd greater than 10000 nM. As for `COc1ccc(NC(=O)Nc2ccc(C)c(-c3ccc(C(=O)Nc4ccncc4)cc3)c2)cc1` [GSK1398475], binding was characterised by a dissociation constant (Kd) of 860 nM.

In the case of `COc1ccc(-c2oc3ncnc(N)c3c2-c2ccc(OC)cc2)cc1` [SB-589132], the Kd worked out at 650 nM.

In turn, `Cc1ccc(NC(=O)c2cccc(C#N)c2)cc1-c1ccc(C(=O)Nc2ccncc2)cc1` [GSK1398463] gave a Kd of 22 nM. The same measure, in the same setting: with `Fc1ccc(Nc2nccc(-c3c(-c4ccc(Cl)cc4)nn4ncccc34)n2)cc1F` [GW829058] the figure was 750 nM.

The subject of another test is DDR2.
`O=C(Nc1ccccc1)Nc1ccc(Oc2ccc3nccn3n2)cc1`: the Kd turned out to be 3 nM. Regarding `Cn1ccc2ncnc(Oc3ccc(NC(=O)Nc4cccnc4)c(Cl)c3)c21`, the Kd was 76 nM.

With `Cc1ccc(NC(=O)c2cccc(C#N)c2)cc1-c1ccc(C(=O)Nc2ccncc2)cc1` [GSK1398463], binding was put at a Kd of 140 nM.

In a further test the test system is T1, DMPK2.
T1 construct: gene CDC42BPG
`CNc1nccc(-c2c(-c3ccc(F)cc3)ncn2CCCN2CCOCC2)n1` [SB-222516] gave a Kd greater than 10000 nM. For `CCCc1ccc(S(=O)(=O)NC2CCN(c3ccnc(Nc4ccc(OC)cc4)n3)C2)cc1` (stereo not drawn) [GSK1379737], the Kd was greater than 10000 nM. On to `Clc1cccc(-c2nc(Nc3ccncc3)c3ccccc3n2)c1` [GW873004], for which the Kd was greater than 10000 nM.
